Laboratory results published in PubChem BioAssay (Tox21).
Where “and” joins values, the source holds several entries; their conditions need not be identical. Identical values can stand only once. Records with an inconclusive call do not appear. Where a call stands in place of a potency, no number is given. Where a structure was tested more than once in an assay, its records may differ in their call. Calls of active or inactive are those of the source. Unless noted, the call rests on the fitted dose curve; in most records, active means well fitted curve in the direction sought with a large enough effect in the repeat runs; inconclusive means weak or mixed curves; inactive means no such curve, though single readings can be large; an effect the other way counts as inactive or inconclusive.

Key:
[1] = qHTS assay to identify small molecule agonists of the estrogen receptor alpha (ER-alpha) signaling pathway in the presence of an antagonist - cell viability counter screen (AID 1259386);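 further: series mostly up to about 92 µM; cells exposed to compounds for 22 h at 37 °C before the viability read; nearly all actives have a fitted effect of over 30% in size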
Method in brief: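 Steps: 5-day stripped-FBS culture; seed and incubate 24hr; add ICI-182,780 (10.0nM final); pin 15-point compound titration; incubate 22hr at 37C; add CellTiter-Fluor at 21hr; read fluorescence.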

[2] = target: Progesterone receptor (Homo sapiens) (UniProt P06401); assay: qHTS assay to identify small molecule agonists of the progesterone receptor (PR) signaling pathway (AID 1346784; calls by dose curve; further: nearly all actives have a fitted effect of over 30% in size)
Method in brief: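 Agonist qHTS: compounds pinned onto 3,000 PR-UAS-bla HEK 293T cells per well in charcoal-stripped serum medium, 16hr at 37C, then beta-lactamase activity measured by LiveBLAzer FRET fluorescence after 2 hours at room temperature.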

[3] = target: Progesterone receptor (Homo sapiens) (UniProt P06401); assay: qHTS assay to identify small molecule antagonists of the progesterone receptor (PR) signaling pathway (AID 1346795; active means well fitted inhibition curve with a large enough effect in the signal ratio in the repeat runs, not every such curve was filed as active; the % refers to the signal ratio; further: potency means the concentration at half of the fitted maximal effect)
Method in brief: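 Antagonist mode with agonist R5020 at 1 nM final and 16 hr incubation at 37C. Reporter was beta-lactamase driven by UAS in HEK293T (PR-UAS-bla), 2% charcoal-stripped serum; signal from LiveBLAzer FRET substrate, 2 hr at room temperature.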

[4] = qHTS assay to identify small molecule antagonists of the progesterone receptor (PR) signaling pathway - cell viability counter screen (AID 1346798); further: series mostly up to about 92 µM; nearly all actives have a fitted effect of over 50% in size
Method in brief: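 Cytotoxicity read as CellTiter-Glo luminescence (30 min, room temperature) in the same wells as the beta-lactamase readout. HEK293T PR-UAS-bla cells in charcoal-stripped 2% FBS received compound and R5020, then 16 h at 37C, 5% CO2.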

[5] = qHTS assay to identify small molecule agonists of the progesterone receptor (PR) signaling pathway - cell viability counter screen (AID 1346799; calls by dose curve; further: nearly all actives have a fitted effect of over 45% in size; further: potency means the concentration at half of the fitted maximal effect)
Method in brief: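 Cytotoxicity measured by CellTiter-Glo luminescence (30 min, RT) in the same wells as the PR beta-lactamase agonist read. Those HEK293T cells had 16 h compound treatment at 37 C in 2% charcoal-stripped FBS medium.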

[6] = qHTS assay to identify small molecule antagonists of the TGF-beta/Smad signaling pathway - cell viability counter screen (AID 1346824); further: nearly all actives have a fitted effect of over 50% in size
Method in brief: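 Cytotoxicity counter-screen run in the same wells as the beta-lactamase Smad reporter read: CellTiter-Glo luminescence after 30 min at room temperature. HEK 293T SBE-bla cells had 5 hr compound exposure at 37 C with TGF-beta1 (0.25 ng/mL stock).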

[7] = qHTS assay to identify small molecule agonists of the TGF-beta/Smad signaling pathway - cell viability counter screen (AID 1346829); further: top concentration of the series differs between compounds; nearly all actives have a fitted effect of over 45% in size
Method in brief: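 Tox21 qHTS format: SBE-bla HEK 293T cells treated with DMSO-dissolved compounds for 5 hr; CellTiter-Glo luminescence after 30 min at room temperature.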

[8] = target: Thyrotropin-releasing hormone receptor (Homo sapiens) (UniProt P34981); assay: qHTS assay to identify small molecule antagonists of the thyrotropin-releasing hormone receptor (TRHR) signaling pathway (AID 1346877; active means well fitted inhibition curve with a large enough effect in the repeat runs, not every such curve was filed as active; further: series mostly up to about 51 µM)
Method in brief: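 Human TRHR in HEK293 cells; inhibition of the intracellular calcium rise triggered by 1 nM TRH was followed by fluorescence over 3 min. Compounds were run at 15 concentrations, three replicates each.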

[9] = target: Thyrotropin-releasing hormone receptor (Homo sapiens) (UniProt P34981); assay: qHTS assay to identify small molecule agonists of the thyrotropin-releasing hormone receptor (TRHR) signaling pathway (AID 1346891; calls by dose curve; further: series mostly up to about 58 µM)
Method in brief: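 Agonist-mode intracellular calcium readout: kinetic fluorescence over 3 min at 1 s intervals after compound addition to TRHR-HEK293 cells (18 h seeded, 2 h dye-loaded at 37 C). Fifteen concentrations, triplicates.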

[10] = Human pregnane X receptor (PXR) small molecule agonists, qHTS cell viability counter screen (AID 1346977); further: nearly all actives have a fitted effect of over 50% in size
Method in brief: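 Same-well viability read: CellTiter-Fluor added after 23 hr compound exposure, fluorescence measured 1 hr later. Cells were PXR-Luc HepG2 seeded at 2,000/well in 5% charcoal-stripped FBS medium, rested 5 hr before dosing at 37 C.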

[11] = Caspase-3/7 induction in HepG2 cells by small molecules, qHTS assay (AID 1346978); further: nearly all actives have a fitted effect of over 15% in size
Method in brief: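 Caspase-3/7 induction was measured by Caspase-Glo 3/7 luminescence (30 min, room temperature) after a 17 hr compound exposure of wild-type HepG2 cells seeded at 2,000 per well and pre-incubated 5 hr.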

[12] = Caspase-3/7 induction in CHO-K1 cells by small molecules, qHTS cell viability counter screen (AID 1346979); further: nearly all actives have a fitted effect of over 35% in size; further: potency means the concentration at half of the fitted maximal effect
Method in brief: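 Cytotoxicity counter screen: CellTiter-Fluor added to compound-treated wild-type CHO-K1 cells at 16 h (37C, 5% CO2), fluorescence measured 1 h later; same wells as caspase-3/7 measurement.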

[13] = Caspase-3/7 induction in CHO-K1 cells by small molecules, qHTS assay (AID 1346980); further: nearly all actives have a fitted effect of over 15% in size
Method in brief: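 Luminescent Caspase-Glo 3/7 read (30min, room temperature) quantified apoptosis induction. Cells were wild-type CHO-K1, treated with compound for 17hr at 37 C and 5% CO2.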

[14] = Caspase-3/7 induction in HepG2 cells by small molecules, qHTS cell viability counter screen (AID 1346981); further: series mostly up to about 92 µM; nearly all actives have a fitted effect of over 30% in size
Method in brief: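 The parent HepG2 line is plated at 2,000 cells per well and rested 5 hr before compound pinning from DMSO stocks. Following a 16-hr treatment at 37 C, a fluorogenic live-cell substrate (CellTiter-Fluor) reports viability after 1 hr.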

[15] = qHTS assay to identify small molecule agonists of the TGF-beta/Smad signaling pathway (AID 1346859; active means well fitted activation curve with a large enough effect in the signal ratio in the repeat runs, not every such curve was filed as active; the % refers to the signal ratio; further: series mostly up to about 77 µM)
Method in brief: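 Fluorescence (ex 405 nm; em 460 and 530 nm) was read 2 h after LiveBLAzer FRET substrate at RT. The preceding compound treatment of overnight-plated SBE-bla HEK293T cells lasted 5 h at 37 C.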

[16] = target: Nuclear receptor subfamily 1 group I member 2 (Homo sapiens) (UniProt O75469); assay: Human pregnane X receptor (PXR) small molecule agonists, qHTS assay (AID 1346982); further: nearly all actives have a fitted effect of over 35% in size; further: potency means the concentration at half of the fitted maximal effect
Method in brief: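 After plating in 5% charcoal-stripped FBS and a 5 hr rest, PXR-Luc HepG2 cells received compounds in DMSO. Following 24 hr at 37 C, ONE-Glo was added and light output read.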

[17] = target: Nuclear receptor subfamily 1 group I member 2 (Rattus norvegicus) (UniProt Q9R1A7); assay: Rat pregnane X receptor (rPXR) activation by small molecules, qHTS assay (AID 1346983); settings: rPXR luciferase reporter cells, One-Glo luminescence, 24 h; stronger effect = higher value; further: nearly all actives have a fitted effect of over 20% in size
Method in brief: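 Luminescent readout (One-Glo luciferase, 30 min room temperature) followed 24 hr compound treatment at 37 C of rPXR cells plated 2,000 per well and preincubated 5hr; qHTS format with compounds delivered in DMSO.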

[18] = target: Nuclear receptor subfamily 1 group I member 2 (Homo sapiens) (UniProt O75469); assay: CYP3A4 induction through human pregnane X receptor (PXR) by small molecules, qHTS assay (AID 1346984); further: nearly all actives have a fitted effect of over 40% in size
Method in brief: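 Human PXR activation is tracked via CYP3A4 promoter-luciferase in DPX-2 (HepG2) cells. Compounds treat cells for 24hr at 37C, and luminescence is read after One-Glo.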

[19] = target: Nuclear receptor subfamily 1 group I member 2 (Homo sapiens) (UniProt O75469); assay: Human pregnane X receptor (PXR) activation by small molecules, qHTS assay (AID 1346985); further: nearly all actives have a fitted effect of over 40% in size
Method in brief: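 DPX-2 cells (HepG2 co-transfected with a PXR response element and a CYP3A4-promoter luciferase construct) were seeded at 2,000 per well, rested 5 hr at 37C, then exposed to DMSO-dissolved compounds for 24 hr. Activation was read as luciferase luminescence.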

[20] = target: Cytochrome P450 2D6 (Homo sapiens) (UniProt P10635); assay: Cytochrome P450 Family 2 Subfamily D Member 6 (CYP2D6) small molecule antagonists: luciferase reporter qHTS assay (AID 1671196); further: nearly all actives have a fitted effect of over 50% in size; further: potency means the concentration at half of the fitted maximal effect
Method in brief: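 Quantitative HTS of Tox21 chemicals against CYP2D6 using a luminescent proluciferin substrate. After NADPH addition, 1 h room-temperature reaction; luminescence recorded 20 min post detection reagent.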

Thyrotropin-releasing hormone receptor (Homo sapiens), sequence (P34981 whole entry, looked up): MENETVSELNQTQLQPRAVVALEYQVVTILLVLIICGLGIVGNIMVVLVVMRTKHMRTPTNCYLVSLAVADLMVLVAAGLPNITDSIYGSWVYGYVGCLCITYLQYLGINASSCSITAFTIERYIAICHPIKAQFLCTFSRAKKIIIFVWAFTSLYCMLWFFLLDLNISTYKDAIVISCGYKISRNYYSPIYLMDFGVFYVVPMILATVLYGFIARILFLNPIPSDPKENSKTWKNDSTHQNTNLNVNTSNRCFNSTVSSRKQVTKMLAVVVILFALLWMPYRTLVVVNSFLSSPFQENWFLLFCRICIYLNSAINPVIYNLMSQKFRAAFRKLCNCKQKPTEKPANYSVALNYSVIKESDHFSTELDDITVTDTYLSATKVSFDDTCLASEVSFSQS
Progesterone receptor (Homo sapiens), sequence (P06401 whole entry, looked up): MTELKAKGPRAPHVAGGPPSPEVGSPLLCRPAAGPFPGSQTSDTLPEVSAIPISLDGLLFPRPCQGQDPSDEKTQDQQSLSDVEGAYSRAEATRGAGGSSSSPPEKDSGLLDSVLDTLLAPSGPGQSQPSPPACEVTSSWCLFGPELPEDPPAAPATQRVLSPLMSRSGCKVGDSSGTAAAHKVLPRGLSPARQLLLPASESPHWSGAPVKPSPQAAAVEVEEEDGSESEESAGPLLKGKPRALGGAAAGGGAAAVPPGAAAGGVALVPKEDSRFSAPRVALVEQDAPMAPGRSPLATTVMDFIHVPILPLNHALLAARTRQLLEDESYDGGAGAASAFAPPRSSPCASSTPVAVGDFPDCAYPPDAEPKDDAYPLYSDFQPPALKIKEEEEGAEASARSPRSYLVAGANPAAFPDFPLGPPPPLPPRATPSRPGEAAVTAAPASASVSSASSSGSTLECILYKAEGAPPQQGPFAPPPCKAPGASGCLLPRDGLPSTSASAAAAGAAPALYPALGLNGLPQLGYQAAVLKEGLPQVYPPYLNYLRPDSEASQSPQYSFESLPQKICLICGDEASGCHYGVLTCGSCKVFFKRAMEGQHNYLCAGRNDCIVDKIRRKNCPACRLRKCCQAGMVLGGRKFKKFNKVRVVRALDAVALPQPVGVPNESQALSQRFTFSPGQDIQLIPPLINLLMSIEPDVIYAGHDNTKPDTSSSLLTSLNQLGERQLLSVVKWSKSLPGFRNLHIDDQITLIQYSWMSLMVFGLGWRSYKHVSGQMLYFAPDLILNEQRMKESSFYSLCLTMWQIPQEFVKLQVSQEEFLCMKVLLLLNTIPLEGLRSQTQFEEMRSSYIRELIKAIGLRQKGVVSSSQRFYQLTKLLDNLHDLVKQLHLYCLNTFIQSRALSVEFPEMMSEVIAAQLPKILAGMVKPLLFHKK
Nuclear receptor subfamily 1 group I member 2 (Rattus norvegicus), sequence (Q9R1A7 whole entry, looked up): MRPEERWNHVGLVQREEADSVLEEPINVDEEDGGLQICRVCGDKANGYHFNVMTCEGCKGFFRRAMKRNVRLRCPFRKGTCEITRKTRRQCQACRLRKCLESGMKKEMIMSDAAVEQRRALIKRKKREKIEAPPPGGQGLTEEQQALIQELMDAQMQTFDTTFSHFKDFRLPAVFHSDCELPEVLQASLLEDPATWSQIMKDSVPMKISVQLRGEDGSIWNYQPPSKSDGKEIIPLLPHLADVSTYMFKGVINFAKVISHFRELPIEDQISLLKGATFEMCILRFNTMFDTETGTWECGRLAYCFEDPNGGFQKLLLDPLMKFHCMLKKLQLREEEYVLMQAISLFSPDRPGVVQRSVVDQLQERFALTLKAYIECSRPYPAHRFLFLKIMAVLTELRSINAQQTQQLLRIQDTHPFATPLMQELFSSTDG
Cytochrome P450 2D6 (Homo sapiens), sequence (P10635 whole entry, looked up): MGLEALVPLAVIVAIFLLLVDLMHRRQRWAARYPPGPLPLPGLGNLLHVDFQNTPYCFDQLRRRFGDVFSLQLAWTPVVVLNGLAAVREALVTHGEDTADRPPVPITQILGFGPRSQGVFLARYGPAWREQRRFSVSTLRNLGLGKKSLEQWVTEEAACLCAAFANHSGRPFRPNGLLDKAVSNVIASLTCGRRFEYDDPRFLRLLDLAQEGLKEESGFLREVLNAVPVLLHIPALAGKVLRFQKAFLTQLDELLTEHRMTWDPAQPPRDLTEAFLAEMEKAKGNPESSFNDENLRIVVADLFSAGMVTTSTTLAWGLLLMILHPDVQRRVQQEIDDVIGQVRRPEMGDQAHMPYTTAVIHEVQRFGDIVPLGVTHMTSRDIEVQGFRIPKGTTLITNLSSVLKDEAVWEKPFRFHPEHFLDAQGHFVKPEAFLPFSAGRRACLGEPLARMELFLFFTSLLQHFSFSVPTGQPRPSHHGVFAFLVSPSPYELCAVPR
Nuclear receptor subfamily 1 group I member 2 (Homo sapiens), sequence (O75469 whole entry, looked up): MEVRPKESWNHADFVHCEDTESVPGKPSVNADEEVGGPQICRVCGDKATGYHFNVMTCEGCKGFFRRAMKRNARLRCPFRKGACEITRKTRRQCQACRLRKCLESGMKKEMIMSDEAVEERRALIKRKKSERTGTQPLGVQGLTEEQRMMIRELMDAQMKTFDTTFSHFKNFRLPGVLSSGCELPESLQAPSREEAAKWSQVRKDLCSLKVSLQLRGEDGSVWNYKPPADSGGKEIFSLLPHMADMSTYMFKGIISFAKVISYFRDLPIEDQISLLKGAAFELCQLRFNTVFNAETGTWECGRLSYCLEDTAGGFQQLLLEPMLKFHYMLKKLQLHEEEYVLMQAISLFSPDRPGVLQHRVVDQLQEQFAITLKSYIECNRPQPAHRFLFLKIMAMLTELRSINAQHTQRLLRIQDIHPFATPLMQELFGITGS

Compound | Potency [1] | Potency [2] | Potency [3] | Potency [4] | Potency [5] | Potency [6] | Potency [7] | Potency [8] | Potency [9] | Potency [10] | Potency [11] | Potency [12] | Potency [13] | Potency [14] | outcome [15] | Potency [16] | max activation [17] | Potency [18] | Potency [19] | Potency [20]
O | inactive | inactive | inactive | inactive | inactive | inactive | inactive | inactive | inactive | inactive | inactive | inactive | inactive | inactive |  |  |  |  |  | 
CCN(CC)C(=O)Nc1ccc(OCC(O)CNC(C)(C)C)c(C(C)=O)c1 (centres undefined) | inactive | inactive | inactive |  | inactive | inactive | inactive | inactive | inactive | inactive | inactive | inactive | inactive | inactive | inactive | inactive | 1.62% (inactive) | inactive | inactive | 
CCCCOCCOC(=O)c1ccccc1C(=O)OCCOCCCC | inactive | inactive | 53.3 µM (active) |  | inactive | inactive | inactive | inactive | inactive | inactive | inactive | inactive | inactive | inactive | inactive | 59.8 µM (active) and inactive |  |  |  | 31 µM (active) and 25.2 µM (active)
Nc1nc(=S)c2[nH]cnc2[nH]1 | inactive | inactive | inactive | inactive | 4.73 µM (active) | inactive |  | inactive | inactive | inactive | inactive | 5.31 µM (active) and 9.69 µM (active) and 3.76 µM (active) | inactive |  | inactive | inactive | -4.65% (inactive) | inactive | inactive | inactive
C=C(C)C1CC=C(C)C(OC(C)=O)C1 (centres undefined) | inactive | inactive | inactive | inactive | inactive | inactive | inactive |  |  | inactive | inactive | inactive |  | inactive | inactive | inactive |  |  |  | 28.1 µM (active) and inactive
O=C1NCC2(CCN(CCc3ccccc3)CC2)O1 | inactive | inactive | inactive | inactive | inactive | inactive | inactive | inactive | inactive | inactive | inactive | inactive |  | inactive | inactive | inactive | -2.2% (inactive) | inactive | inactive | 13.8 µM (active)
C=CC(=O)OCCCCCCCC | inactive | inactive | inactive | inactive | inactive | inactive | inactive |  |  | inactive | inactive | inactive | inactive | inactive | inactive | inactive |  |  |  | inactive
Cc1cc(C(C)(C)C)c(O)c(C(C)(C)C)c1 | inactive | inactive | inactive | inactive | inactive | inactive | inactive | inactive | inactive | inactive | inactive | inactive |  | inactive | inactive | inactive |  |  |  | inactive
C=CS(=O)(=O)O | inactive | inactive | inactive |  | inactive | inactive | inactive | inactive | inactive | inactive | inactive | inactive | inactive | inactive | inactive | inactive |  |  |  | 
CO[Si](OC)(OC)c1ccccc1 | inactive | inactive | inactive |  | inactive | inactive | inactive | inactive | inactive | inactive |  | inactive | inactive | inactive | inactive | inactive |  |  |  | inactive
CCCCN(CCO)CCCC | inactive | inactive | inactive | inactive | inactive | inactive | inactive | inactive | inactive | inactive |  | inactive | inactive | inactive | inactive |  |  |  |  | 36.4 µM (active)
O=C(Oc1ccccc1)c1ccccc1O | inactive | inactive | inactive |  | inactive | inactive | inactive |  |  | inactive | inactive | inactive |  | inactive | inactive | inactive |  |  |  | inactive
CCCC(=O)c1ccccc1 | inactive | inactive | inactive |  | inactive | inactive | inactive | inactive | inactive | inactive | inactive | inactive | inactive | inactive | inactive | inactive |  |  |  | 31.7 µM (active)
